Potency and affinity values are given separately. Inconclusive results are not listed. A call without a number means that no potency is given here. Activity calls are given as the source filed them.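 How the source made its calls: active means signal loss from cell killing with fitted potency at or below twice the top valid dose; inconclusive means flat drop of 30 to 70%, or unreliable curve fit; inactive means opposite direction, flat within 30%, or weaker potency.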
Experiment: A549 cell cytotoxicity, dose response, cytotoxicity control, cherry-picks, 26 µM top dose (AID 1053119)
Conditions: A549 viability, CellTiter-Glo ATP luminescence, 72 h; series mostly up to 26 µM

With `C=C1C(=O)O[C@@H]2C[C@@H](C)[C@@H]3C=CC(=O)[C@@]3(C)[C@@H](O)[C@H]12` the outcome was “inactive”.
